The values below come from PubChem BioAssay (NCI).

Compounds without any hit were thinned out: in the full panel of roughly 83,000, 20% have a hit.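 Values shown are percent growth following 48 h exposure of cells in 96-well plates to a single concentration of compound; below 10 was considered active.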 Values without a mark were called inactive. Calls of active or inactive are those of the source.

This test concerns HL-60(TB) leukemia. Kind of test: NCI-60 one-dose screen, 48 h (100 = growth as untreated, 0 = no growth, -100 = all killed). The note with it: 10 µM unless noted.

Take `CC(C)n1nc(-c2ccc3oc(N)nc3c2)c2c(N)ncnc21`: the growth was 11.4%.

With `CCCNC(=O)Oc1ccc(/C(=C(/C)Cc2ccc(OC)cc2)c2ccc(OCCN3CCCCC3)cc2)cc1`, the growth is 58.6%.

For `COc1ccc(/C(=N\O)c2cc(C)c(OC)c(C)c2)cc1O`, the growth was -18.3% (active).

For the molecule `NC(=O)c1cc(Cl)ccc1NC(=O)/C=C/c1ccccc1`, the growth was -30.8% (active).

As for `CC[C@H](Nc1nc(N)nc(C2CC2)c1C#N)c1nc2cccc(NCc3ccc(C(=O)NO)cc3)c2c(=O)n1-c1ccccc1`, the growth is -19.3% (active).

For the molecule `C=CCNC(=O)Cc1c(-c2ccc(OC)cc2)oc2c(OC)c3c(c(OC)c12)OCO3`, the growth was 102%.

In the case of `CCn1c2ccc(O)cc2c2c(C)c3c[n+](C(C)C)ccc3c(C)c21`, the growth was 70.3%.

As for `C#C[C@]1(O)CC[C@H]2[C@@H]3CC=C4c5sc(N=C(N)N)nc5CC[C@]4(C)[C@H]3CC[C@@]21C`, the growth was -44.8% (active).

Take `Cc1cc(C)c(-c2c(O)c(Br)c(-c3c(C)cc(C)c(Br)c3C)c(O)c2Br)c(C)c1Br`: the growth is 27.3%.

As to `N#Cc1cnc2cc(OC[C@@H](O)CO)c(NC(=O)CC3CSSC3)cc2c1Nc1ccc(OCc2cccc(F)c2)c(Cl)c1`, the growth was -56.4% (active).

Regarding `Nc1cc(N)c(N)cc1N`, the growth is 29.1%.

On to `COc1cc(NC(=O)CSc2nc3ccc(Cl)cc3c(=O)n2-c2ccc(F)cc2)cc(OC)c1OC`, for which the growth is 106%.

Take `COc1ccc(C2=Nn3c(nnc3-n3nc(C)cc3C)SC2)cc1`: the growth is -29% (active).

Take `Cc1cc(C)cc(Nc2nccc(-c3c(-c4ccc(F)cc4)ncn3C3CCNCC3)n2)c1`: the growth is -58.9% (active).

As to `COc1cccc(-c2nn(-c3ccccc3)cc2-c2ccnc(NCCCNS(=O)(=O)c3ccc(Cl)cc3)c2)c1`, the growth was 40%.

Take `COc1cc(/C=C/c2nnc(-c3cc(-c4ccccc4)n[nH]3)o2)cc(OC)c1OC`: the growth is 75.1%.

In the case of `CCCCCCCC(=O)SCC/C=C/[C@@H]1CC(=O)NCc2cc(ccn2)C2=N[C@@](C)(CS2)C(=O)N[C@@H](C(C)C)C(=O)O1`, the growth is 22.6%.

Turning to `NS(=O)(=O)c1ccc(CCn2c(SCC(=O)N/N=C/c3ccccc3O)nc3ccccc3c2=O)cc1`, the growth was -25.5% (active).

For the molecule `COc1ccc(/C=C/C(=O)c2ccc(Nc3ncnc4ccccc34)cc2)cc1OC`, the growth was 75.6%.

Consider `Nc1ccccc1C#Cc1ccccc1C#Cc1ccc(OCCCCCCOc2ccc(C#Cc3ccccc3C#Cc3ccccc3N)cc2)cc1`, for which the growth was 110%.

In the case of `CCN(CC)CCOc1ccc(Nc2ncc3cc(-c4c(Cl)cccc4Cl)c(=O)n(CCOC)c3n2)cc1`, the growth was -19.2% (active).

With `NC(=O)c1cccc([C@@H]2O[C@H](CO)[C@@H](O)[C@H]2O)c1`, the growth is 39.5%.

In the case of `COc1ccc(-c2nc([C@@H](C)Sc3nc(N)cc(N)n3)c(C)s2)cc1OCCN1CCOCC1`, the growth is 105%.

Turning to `Cc1ccc(C(C)C)c(OCc2ccc(C(=O)N/N=C/c3cccc(O)c3O)cc2)c1`, the growth was -4.57% (active).

Consider `COC(=O)C(Cc1cnc[nH]1)N1CC(=O)N2[C@@H](c3ccccc3)SC[C@H]2C1=O` (stereo not given in full), for which the growth is 90.3%.

As to `O=C(Nc1ccc(-c2nc3ccc(NC(=O)c4ccc(Cl)cc4)cc3[nH]2)cc1)c1ccc(Cl)cc1`, the growth is -45.9% (active).

In the case of `CCOC(=O)C1=C(c2ccccc2)N=C2N(c3ccccc3)N=C(C(C)=O)N2C1c1ccc(Br)cc1` (stereo not given), the growth is 96.2%.

Turning to `Cc1ccnc(Nc2nc3ccccc3[nH]2)n1`, the growth was 87%.

`CCCCCCCCn1ccc2cc(NC(=O)Cn3cc(CN4CCCCCC4)nn3)ccc21`: the growth was -43.1% (active).

Consider `COc1cc(Cl)cc(-c2nn(-c3cccc(NC(=O)Nc4cccc(C(F)(F)F)c4)c3)cc2-c2ccncc2)c1`, for which the growth was -7.89% (active).

Turning to `COc1ccc2cc1Oc1ccc(cc1)C[C@H]1c3c(cc4c(c3Oc3cc5c(cc3OC)CCN(C)[C@@H]5C2)OCO4)CCN1C`, the growth was 36.3%.

Consider `COc1cc(NCCCCCN=C(N)NC(N)=NC(C)C)c2ncccc2c1`, for which the growth was 1.51% (active).

With `Cn1c(COC(=O)NCCc2ccccn2)nc2c(N3CCOCC3)nc(Cl)nc21`, the growth was -36.9% (active).

In the case of `Clc1cc(Cl)c(Cl)c(-c2nc(-c3cccnc3)cs2)c1`, the growth is -3.35% (active).

As for `CC(=O)c1c(C)[nH]c(-c2nc3ccc(N4CCN(C)CC4)cc3[nH]2)c1-c1ccc2c(c1)OCCO2`, the growth is -0.621% (active).
